Bioassay records (PubChem)
This is a sample that favours compounds with a hit; in the whole collection about 3.9% have one here.
Mtb FBA inh – inhibits M. tuberculosis FBA enzyme. P9WQA3. inhibition, % at 1 µM. AID 588726. purified M. tuberculosis FBA, fluorescence read-out. 2.3% of 360,000 active; in the data active means inhibition above about 27%;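 further: 0% = vehicle and 100% = reference inhibitor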
Target sequence (P9WQA3 whole entry, looked up): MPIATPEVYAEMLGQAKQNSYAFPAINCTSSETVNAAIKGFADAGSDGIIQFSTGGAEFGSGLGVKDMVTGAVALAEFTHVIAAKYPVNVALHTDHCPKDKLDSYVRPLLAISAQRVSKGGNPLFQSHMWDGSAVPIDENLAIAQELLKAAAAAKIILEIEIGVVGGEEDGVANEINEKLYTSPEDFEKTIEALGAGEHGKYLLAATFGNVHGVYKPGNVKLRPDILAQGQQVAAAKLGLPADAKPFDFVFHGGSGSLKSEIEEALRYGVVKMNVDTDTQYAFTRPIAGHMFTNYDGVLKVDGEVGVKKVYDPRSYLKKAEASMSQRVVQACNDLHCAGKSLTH
GDH-TPI counter – counter-screen for M. tuberculosis FBA inhibitors: GDH-TPI coupled enzymes; GDH-TPI coupled enzyme counterscreen, NADH absorbance; inhibition, % at 4.8 µM; 1.2% of 360,000 active; AID 588335;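 further: 0% = DMSO wells and 100% = wells lacking the enzyme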
BH1578 lux ind – quorum light induction in luxS cqsA deficient V. cholerae; 0.16% of 350,000 active; activation, % at 18.7 µM; V. cholerae BH1578 lux reporter, luminescence, 6 h; in the data active means activation mostly above about 9.7%, no sharp cut-off
CCHF vOTU inh – CCHFV vOTU protease inhibition | Pep-AMC fluorescence | inhibition, % at 11.5 µM | 0.55% of 370,000 active | AID 651958; further: 0% = vehicle wells with enzyme and 100% = no enzyme wells
* hit, by the source's call; i = inactive; · = no result shown; + = active, no number; ! = a repeat was not active. Unless noted, no stated cut-off is given here; in the data, active means inhibition above about 30%; inactive means the rest.

SMILES	Mtb FBA inh	GDH-TPI counter	BH1578 lux ind	CCHF vOTU inh
C#Cc1cccc(C(=O)NC2CCCN(C3Cc4ccccc4C3)C2)c1 (centres undefined)	0	5	-3	-6
O=C(c1ccco1)N1CCN(c2ccc([N+](=O)[O-])cn2)CC1	3	31*	i	12
CC(C)CN(CC(C)C)c1nc(N)c(C#N)c(CC#N)c1C#N	6	3	1	11
COc1ccccc1/C=C/C=N/NC(=O)CCn1cnc2ccccc21	0	33*	-1	2
CCC(NC(=O)Cc1c(C)c2ccc(OC)c(C)c2oc1=O)C(=O)NC(Cc1ccc(Cl)cc1)C(=O)O (centres undefined)	143*	20	-1	-84
Cc1ccc(NC(=O)C2(c3ccc([N+](=O)[O-])cc3)CCCC2)cc1	1	4	0	-7
O=C1CCCCCCCN1Cc1ccccc1	0	-7	0	-10
CCN1CCCCC(NC(=O)c2ccc(Cl)cc2Cl)C1=O (centres undefined)	·	·	·	-6
COc1ccc(C2C(C(C)=O)=C(O)C(=O)N2c2nc3ccccc3s2)cc1OC (centres undefined)	8	9	1	14
Cc1c(CC(=O)NCC(C)C)c(=O)oc2cc3c(cc12)CCC(C)(C)O3	140*	16	-18	-168
O=S(=O)(NC1CCCCC1)c1ccc(Br)s1	0	8	i	12
O=c1cc[nH]c2c1ccc1c(=O)cc[nH]c12	24	10	0	-22
O=C(COc1ccc(C(=O)NCCc2ccccc2)cc1)Nc1ccccc1	-1	9	0	-2
Cc1c(Cl)cccc1NC(=O)C(=O)NNS(=O)(=O)c1ccc(F)cc1	0	2	0	·
CN(C)S(=O)(=O)c1cccc(-c2nnc(-c3ccccc3)o2)c1	3	5	-1	·
CCNc1nc(N)c(C(=C(C#N)C#N)c2ccccc2)s1	167*	23	-1	-236
O=C(/C=C/c1ccc(O)c(O)c1)O[C@@H]1C[C@](O)(C(=O)O)C[C@@H](O)[C@H]1O	1	50*!	0	4
CC1CC(C)CN(C(=O)COC(=O)c2ccc(Cl)nc2)C1 (centres undefined)	1	-3	-1	-7
CC(C)/C(=N/Nc1ccccc1[N+](=O)[O-])c1ccccc1	-1	5	i	7
Cc1ccc(C(=O)O/N=C\c2ccc(N3CCCCC3)c([N+](=O)[O-])c2)cc1	-1	40*	i	-2
CN(C)Cc1c(O)ccc2cc(-c3nc4ccccc4n3C)c(=O)oc12	+	-7	0	-350
CCCN1C(=O)/C(=C\C=C2/Sc3ccccc3N2CCO)SC1=S	2	-4	-1	-13
CCN1C(=O)[C@H]2[C@@H](c3ccc(-c4cc(C(C)=O)cs4)cc3)N3CCC[C@@]3(C(=O)OC)[C@H]2C1=O	8	40*	i	-2
COc1cc(/C=C(/C(=O)c2cccs2)c2nc3ccccc3[nH]2)cc(OC)c1O	-12	43*	0	0
C=C(C)Cn1c2ccc(NC(=O)NCc3ccc(F)cc3)cc2c(=O)n1C	190*	7	0	-202
SMILES	Mtb FBA inh	GDH-TPI counter	BH1578 lux ind	CCHF vOTU inh
COc1cc(C2/C(=C(\O)c3ccc4c(c3)OCCO4)C(=O)C(=O)N2CCN2CCOCC2)cc(OC)c1OC (centres undefined)	2	10	0	-1
COc1ccc(/C=N/NC(=O)c2nnn(-c3nonc3N)c2-c2cccs2)cc1OC	7	69*	-1	3
N#Cc1nc(-c2ccccc2F)oc1N1CCCC1	+	19	-2	-208
COc1ccc(/C=N/NC(=O)c2cccc(C(=O)N/N=C/c3ccc(OC)cc3)n2)cc1	0	14	-1	0
O=c1[nH]c(SCc2ccccc2Cl)nc2c1cnn2-c1ccccc1	2	5	0	20
Cc1ccc2[nH]c3c(=O)n(Cc4ccco4)cnc3c2c1	4	8	i	-7
Cc1cc(=O)oc2c3c(cc(OCC(=O)N[C@@H](Cc4ccccc4)C(=O)O)c12)OC(C)(C)CC3	+	22	0	-168
Cn1c(=O)c2cc(NC(=O)NCCc3ccccc3)ccc2n1Cc1ccc(F)cc1	186*	-6	0	-102
O=C(CC1SCCNC1=O)Nc1ccccc1Cl (centres undefined)	2	0	0	-15
CCC1=CC(c2ccccc2)n2ncnc2N1 (centres undefined)	35*	12	i	-25
Cc1c(N=Cc2ccc(Cl)o2)c(=O)n(-c2ccccc2)n1C	-1	7	0	·
CN1C(=O)C(O)(CC(=O)c2ccc(F)cc2)c2cc(Br)ccc21 (centres undefined)	0	-5	0	-4
C=CCn1c(N)c(C(=O)Nc2ccccc2)c2nc3ccccc3nc21	10	5	-1	10
O=C(N/N=C/c1ccco1)c1cc(-c2cccc(Br)c2)nc2ccccc12	-1	41*	0	2
Cc1ccc(/C=N/NC(=O)c2nnn(-c3nonc3N)c2-c2ccc3c(c2)OCO3)s1	0	47*	-7	5
Cc1ccc(Nc2c(-c3ccco3)nc3ccccn23)cc1	121*	22	0	-71
CCOC(=O)c1cc2c(nc1N)CCCC2	139*	17	-1	-98
CN(C(=O)COC(=O)c1cc(F)c(F)cc1Cl)c1ccccc1	-2	6	0	3
CCN(c1ccccc1)S(=O)(=O)c1ccc(NCC2COc3ccccc3O2)nc1 (centres undefined)	-5	6	i	-13
CCCN(CCC)CCCNC(=O)c1cc2cc3ccc(OC)cc3nc2o1	+	32*	i	-260
NC(N)=NC(=O)c1nc(Cl)c(N)nc1N	33*!	39*!	6	-19
O=C1c2cccc3cccc(c23)C(=O)N1CC1CCN(CC(O)COc2ccc3ccccc3c2)CC1 (centres undefined)	5	42*	1	20
CCC(=O)c1cn(CC(=O)NCc2ccco2)c2ccccc12	-3	10	0	-9
CCOC(=O)C1CCN(C2=C(NS(=O)(=O)c3ccc(Cl)cc3)C(=O)c3ccccc3C2=O)CC1	129*	0	i	4
O=C(N/N=C/c1ccc([N+](=O)[O-])o1)c1cc(-c2ccncc2)nc2ccccc12	1	40*	0	7
CCOc1cc(/C=N/Nc2nc(N3CCCC3)nc(N3CCCC3)n2)ccc1O	1	36*	i	14
Cc1cc(C)nc(N/N=C/c2ccco2)n1	-2	31*	i	-3
Cc1ccc2c(c1)c1ncnc(N3CCOCC3)c1n2C	126*	10	4	-131
CCc1nnc(NS(=O)(=O)c2ccc(NC(=S)NC(=O)/C=C/c3ccc(C(C)C)cc3)cc2)s1	-4	32*	1	·
